In all, about 360,000 compounds went through this assay and about 25,000 (6.9%) were called active. Not shown: some 9% with an inconclusive outcome. Calls follow the shape of the dose curve; as a rule, active = well fitted inhibition curve with a large enough effect; inconclusive = small, poorly fitted or top-dose-only effect; inactive = flat fitted curve, though single readings scatter. The full list was thinned out, with actives kept by preference.
target: Luciferin 4-monooxygenase (Photinus pyralis) (UniProt P08659); test: qHTS profiling assay for firefly luciferase inhibitor/activator using purifed enzyme and Km concentrations of substrates (counterscreen for miR-21 project); conditions: purified FLuc, luminescence inhibition; series mostly up to 57.5 µM; activity change, negative = inhibition: at the top concentration; also: nearly all actives have a fitted effect of over 55% in size;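 as to activity change, negative = inhibition: plate controls were vehicle for no effect and reference inhibitor for full effect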
Outline: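 Biochemical qHTS of compounds, final roughly 60 µM downward over six points, against 10 nM purified firefly luciferase using Km concentrations of substrates (10 uM D-luciferin, 10 uM ATP) in Tris acetate pH 7.5 buffer; luminescence output.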
Potency is read from the fitted curve at half-maximal effect.

Chain of Luciferin 4-monooxygenase (Photinus pyralis) (P08659 whole entry, looked up): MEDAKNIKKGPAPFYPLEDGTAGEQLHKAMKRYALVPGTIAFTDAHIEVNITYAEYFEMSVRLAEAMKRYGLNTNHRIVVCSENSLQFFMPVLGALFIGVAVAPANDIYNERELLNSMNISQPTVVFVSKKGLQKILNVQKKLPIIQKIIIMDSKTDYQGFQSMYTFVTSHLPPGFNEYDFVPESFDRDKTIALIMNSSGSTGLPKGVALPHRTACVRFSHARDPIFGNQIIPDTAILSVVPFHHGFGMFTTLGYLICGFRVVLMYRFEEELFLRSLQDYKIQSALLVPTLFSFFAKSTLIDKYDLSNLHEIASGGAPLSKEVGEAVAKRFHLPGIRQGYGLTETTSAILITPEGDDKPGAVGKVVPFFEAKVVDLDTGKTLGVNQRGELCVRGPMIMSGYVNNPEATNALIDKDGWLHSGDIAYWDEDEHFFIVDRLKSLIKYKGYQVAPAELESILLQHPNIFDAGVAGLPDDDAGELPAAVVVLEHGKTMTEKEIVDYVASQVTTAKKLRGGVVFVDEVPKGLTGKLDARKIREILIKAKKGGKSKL

Compound	activity change, negative = inhibition	Potency
COc1cccc(CNC(=O)c2n[nH]c3ccccc23)c1		26.9 µM (active)
Cc1ccccc1C(=O)Nc1ccc(N2CCCCCC2)cc1		10.7 µM (active)
COc1ccc(-c2noc(-c3cccc(OC)c3OC)n2)cc1OC		2.39 µM (active)
CC(C)OCCCn1c(SCC(=O)c2ccccc2)nc2c(sc3ccccc32)c1=O	-0.642% (inactive)	
COc1ccc(N2CCN(S(=O)(=O)CCNC(=O)C(c3ccccc3)c3ccccc3)CC2)cc1	7.73% (inactive)	
CCOc1ccc(S(=O)(=O)NCCC(=O)NCC2CCCO2)cc1 (stereo not drawn)	2.24% (inactive)	
Cc1cccc(NS(=O)(=O)c2ccc(C)c(C(=O)NCC(c3ccccc3)N(C)C)c2)c1 (stereo not drawn)	-0.184% (inactive)	
O=C(N/N=C/c1ccc2c(c1)OCO2)c1ccc(Cn2cc([N+](=O)[O-])cn2)o1		6.75 µM (active)
O=C(CSc1oc(-c2ccco2)nc1S(=O)(=O)c1ccccc1)c1ccc(Cl)cc1	-4.3% (inactive)	
CCOc1cc(/C=C2\C(=N)N3N=C(C)SC3=NC2=O)ccc1OCCOc1ccccc1	1.67% (inactive)	
O=C(/C=C/c1ccccc1)c1ccoc1		15.1 µM (active)
O=C(COc1ccccc1)OCc1cc(=O)n2nc(-c3cccs3)sc2n1	-5.56% (inactive)	
CCc1ccc(NS(=O)(=O)c2ccc3[nH]cc(C(=O)NCCc4cccc(C)c4)c(=O)c3c2)cc1	-6.98% (inactive)	
CC(=O)c1ccc(NC(=O)c2nc3nc(C)cc(C(F)F)n3n2)cc1	-6.41% (inactive)	
CCOc1ccc(NC(=O)NNC(=O)c2ccc(Cl)cc2Cl)cc1	-1% (inactive)	
CN1CCN(CC(=O)Nc2sc3c(c2C#N)CCC(C(C)(C)C)C3)CC1 (stereo not drawn)	2.26% (inactive)	
COCCNC(=O)c1ccccc1-c1nc(-c2ccccc2Cl)no1		12 µM (active)
Cc1cccn2c(=O)c(C(=O)NC(C)c3ccccc3)cnc12 (stereo not drawn)	-2.31% (inactive)	
CC(/C=C/c1ccco1)=N/NC(=O)C1COc2ccccc2O1 (stereo not drawn)	-20.5% (inactive)	
O=C(NCC(c1ccc2c(c1)OCO2)N1CCN(c2ccccc2)CC1)C(=O)Nc1ccccc1F (stereo not drawn)	-9.43% (inactive)	
CCc1ccnc(NC(=O)Nc2ccc(OCc3ccccc3)cc2)c1	-2.87% (inactive)	
O=C(OCC(=O)N1CCCC1)c1ccc(Cl)nc1	2.43% (inactive)	
CCCCC(=O)Nc1ccc2c(c1)OCCO2		21.3 µM (active)
COc1ccc(N=Cc2c(O)[nH]c3ccccc23)cc1OC		15.1 µM (active)
COc1cccc(CNC(=O)CCC(=O)N2CC3CCCN3c3ccccc32)c1 (stereo not drawn)	-10.7% (inactive)	
Cc1ccc(NC(=O)Cn2c(=O)n(-c3ccccc3)c(=O)c3c4c(sc32)CCCC4)cc1	2.01% (inactive)	

Compound	activity change, negative = inhibition	Potency
CCOc1ccc(NC(=O)N(CCC(C)C)C(C)c2ccco2)cc1 (stereo not drawn)	-12.2% (inactive)	
O=c1onc(-c2cccs2)n1Cc1ccccc1	2.16% (inactive)	
C#CC(C)(CC)NC(=O)Cn1nnc(-c2ccc(OCc3c(F)cccc3Cl)cc2)n1 (stereo not drawn)	-16.2% (inactive)	
CC(=O)CSc1nnc(CSc2ncccn2)n1C1CCCCC1	-0.437% (inactive)	
COc1ccc2c(c1)C(c1cccs1)=NNC(c1cccnc1)=N2	-0.0149% (inactive)	
COc1ccc(Cc2nc3ccc(C(=O)NCc4ccccc4C)cc3o2)cc1	-0.926% (inactive)	
Cc1ccc(S(=O)(=O)NCCSc2ccccc2)cc1[N+](=O)[O-]	6.22% (inactive)	
Cc1nn(-c2nc(-c3ccccc3)cc(C(F)(F)F)n2)c(C)c1Cl	-10.5% (inactive)	
COc1ccc(CNc2nc(-c3ccccc3)nn2C(=O)c2ccccc2OC)cc1	3.74% (inactive)	
COc1ccc(Cl)cc1NC(=O)Cn1c(=O)c2ccccc2n2nncc12	-9.12% (inactive)	
Cc1ccc(NC(=S)NC2CCCC2)cc1		10.7 µM (active)
CCCOc1cccc(C(=O)NCCCNC(=O)c2cccnc2)c1	3.75% (inactive)	
O=C(Cn1nc(Cc2cccnc2)c2ccccc2c1=O)N1CCN(c2ccccc2F)CC1	-2.35% (inactive)	
CSc1ncc(C(=O)Nc2ccc(C)cc2C)c(C)n1	-0.488% (inactive)	
O=C(CNC(=O)c1ccco1)OCC(=O)c1ccccc1	-3.69% (inactive)	
COc1ccccc1N1CCN(C2C(=O)c3ccccc3N2C(C)=O)CC1 (stereo not drawn)	-18% (inactive)	
Cc1noc(NS(=O)(=O)c2ccc(NC(=O)C34CCC(CC3)C4)cc2)c1C	0.134% (inactive)	
COc1ccc(/C=C/C(=O)Nc2ccc(C)cc2)cc1S(=O)(=O)N1CCOCC1	-3.53% (inactive)	
COc1cc(/C=C2/C(=O)ON=C2C)ccc1OCc1ccccc1F		6.75 µM (active)
CCOC(=O)c1cccc(NS(=O)(=O)c2cc(-c3cnc(C)o3)ccc2OC)c1	-15.8% (inactive)	
COc1ccccc1-c1cnn2c(N3CCOCC3)cc(C)nc12		6.01 µM (active)
Cc1cc(C)nc(N/N=C/c2ccncc2)n1	4.25% (inactive)	
Cc1ccc(S(=O)(=O)c2nc(-c3ccco3)oc2SCC(=O)Nc2ccc(F)cc2)cc1	-1.94% (inactive)	
COC(=O)c1ccccc1NS(=O)(=O)c1ccc2[nH]c(=O)[nH]c2c1	-2.28% (inactive)	
CCC(C(=O)Nc1cccc(Cl)c1C)n1nc(-c2ccc(C)cc2)ccc1=O (stereo not drawn)	3.5% (inactive)	
CC(C)c1ccc(NC(=S)NC2CC3C=CC2C3)cc1 (stereo not drawn)		10.7 µM (active)

Compound	activity change, negative = inhibition	Potency
CCCCOc1ccc(CNC(=O)c2ccc3c(c2)N(C)C(=O)C2CCCCN32)cc1 (stereo not drawn)	-16.9% (inactive)	
S=C(Nc1ccc2c(c1)OCO2)N1CCCC1	-19.1% (inactive)	
CCOC(=O)C1C(=O)NC(N2CCN(c3ccccc3)CC2)=NC1c1ccco1 (stereo not drawn)	4.85% (inactive)	
Cc1cc(C)cc(NC(=O)CCS(=O)(=O)c2cc3c4c(c2)CCN4C(=O)CC3)c1	-1.85% (inactive)	
CC(NC(=O)CN(C)S(=O)(=O)c1ccc(F)cc1)C1CC2CCC1C2 (stereo not drawn)	6.14% (inactive)	
COc1ccc(CCNC(=O)c2c3c(nc4ccccc24)C(=O)N(C2CCCCC2)C3)cc1OC	-2.5% (inactive)	
CC(=O)c1sc(NC(=O)C2=NN(c3ccccc3)C(=O)CC2)nc1C	-8.27% (inactive)	
Cc1ccc(NC(=O)CSc2nc3c(c(=O)[nH]2)CN(Cc2ccc4c(c2)OCO4)CC3)cc1C	-1.68% (inactive)	
Cc1ccc(Cn2c(C)c3cnn(CC(=O)NCc4ccccc4)c(=O)c3c2C)cc1	-15.1% (inactive)	
CN(Cc1ccccc1)C(=O)CCS(=O)(=O)c1cc(Br)cc2c1N(C(=O)C1CC1)CC2	-8.85% (inactive)	
COc1ccc(N(CCC(=O)NCCc2ccccc2)S(=O)(=O)c2ccc(C)cc2C)cc1	-19.9% (inactive)	
Cc1ccc(C(=O)/C=C/c2c(C)nn(-c3ccccc3)c2Cl)cc1		6.01 µM (active)
COc1ccc(NS(=O)(=O)c2cccc(C(=O)NCCc3ccc(S(N)(=O)=O)cc3)c2)cc1	4.27% (inactive)	
CCC(C)N(C(=O)CSc1nnnn1-c1ccccc1OC)C1CCS(=O)(=O)C1 (stereo not drawn)	0.645% (inactive)	
CCCC(NCC(=O)Nc1ccccc1C(=O)NC1CC1)c1ccccc1 (stereo not drawn)	-1.4% (inactive)	
CCN1C(=O)c2ccccc2Sc2ccc(NC(=O)Cc3ccc(OC)cc3)cc21	-6.99% (inactive)	
CC(=O)NC(CC(=O)Nc1cccc(S(=O)(=O)N2CCCC2)c1)c1ccccc1 (stereo not drawn)	-3.53% (inactive)	
COc1ccc(NC(=O)CCCN2C(=O)C(c3ccccc3)Oc3cccnc32)cc1 (stereo not drawn)	-5.7% (inactive)	
Cc1nn(-c2ccccc2)c(CC(C)(C)C(=O)O)c1C(=O)O	-1.1% (inactive)	
COc1ccccc1Cc1nc2ccccc2nc1SCC(=O)N1CCCc2ccccc21	1.12% (inactive)	
S=c1[nH]c(-c2cccs2)cn1-c1ccccc1	-15.8% (inactive)	
COc1c(C=O)c(CCN(C)C(=O)c2ccc(F)cc2)cc2c1OCO2	1.83% (inactive)	
COc1cc(CC(=O)Nc2nc(-c3ccc(F)c(F)c3)cs2)cc(OC)c1OC	5.45% (inactive)	
COCCN(C(=O)CCC(=O)Nc1nccs1)C(C(=O)NCCC(C)C)c1ccc(F)cc1 (stereo not drawn)	-0.256% (inactive)	
CCC(Sc1nncn1C)C(=O)Nc1nnc(-c2ccc(Cl)cc2)s1 (stereo not drawn)		15.1 µM (active)
COc1ccc(C2=NN(C(=O)c3cccnc3)C(c3ccccc3)C2)cc1 (stereo not drawn)	-10.9% (inactive)	

Compound	activity change, negative = inhibition	Potency
O=C(Nc1cccc2ccccc12)c1onc2c1CCCC2		8.49 µM (active)
Cn1cc(CN2CCCCC2c2ccccn2)c(-c2ccc3c(c2)OCCO3)n1 (stereo not drawn)	0.917% (inactive)	
O=C(NC1CC(=O)N(c2ccccc2)C1)c1ccco1 (stereo not drawn)	-0.409% (inactive)	
CCc1nnc(NC(=O)Cc2cccs2)s1	-1.84% (inactive)	
O=C(COC(=O)c1ccco1)NCc1ccc(Cl)cc1	-13.8% (inactive)	
O=C(Nc1cccc2cccnc12)c1cccc(Cl)c1		15.1 µM (active)
O=C(NNS(=O)(=O)c1ccccc1C(F)(F)F)c1cc2ncc(C(F)(F)F)cc2s1	0.509% (inactive)	
O=c1c2cc(-c3ccccc3)sc2nc2n1N=C(c1cccs1)CS2		0.601 µM (active)
O=C(/C=C\NCC(=O)c1ccccc1)c1ccccc1		12 µM (active)
C=CCNC(=O)c1ccc2c3n(nc2c1)-c1ccc(C)cc1CO3		2.39 µM (active)
CN(c1ccccc1)S(=O)(=O)c1ccc(C(=O)NCCc2ccccc2)cc1	-2.94% (inactive)	
CC(NC(=O)COC(=O)c1ccc2c(c1)OCO2)c1ccccc1 (stereo not drawn)	-5.33% (inactive)	
CCCn1c(CCNc2nc(-c3ccc(OC)cc3)cs2)nc2ccccc21	1.09% (inactive)	
O=C(NCCOc1cccnc1)c1ccc(OC2CCN(Cc3ccccn3)CC2)cc1	-1.59% (inactive)	
CCN(CC)c1cc(NC2CCCCC2)c2c3c(onc13)-c1ccccc1C2=O	-3.88% (inactive)	
N#Cc1ccccc1NC(=O)c1cccc(COc2ccc(Cl)cc2Cl)c1		13.5 µM (active)
COc1cccc(C(=O)NNC(=O)/C=C/c2ccccc2)c1	0.538% (inactive)	
O=C(NCCCN1CCOCC1)c1cc(-c2ccccc2F)no1	-19.8% (inactive)	
CN1CCN(CCNC(=O)Nc2ccccc2[N+](=O)[O-])CC1	-1.04% (inactive)	
CCOC(=O)C(Cc1ccccc1)NC(=O)CCC(=O)c1ccc(OC)cc1 (stereo not drawn)	5.51% (inactive)	
O=C1CC(c2ccc(F)cc2F)c2cc3c(cc2N1)OCO3 (stereo not drawn)	-7.02% (inactive)	
Cc1ccc(Nc2nnc(SC(C)C(=O)NC3CC3)s2)cc1 (stereo not drawn)	-20.7% (inactive)	
COc1ccc(NC(=O)CSc2nc3ccccc3n2CC(=O)N2CCCCC2C)cc1 (stereo not drawn)	-2.28% (inactive)	
Cc1nnc(NC(=O)C(c2ccccc2)c2ccccc2)s1	-1.25% (inactive)	
COc1ccc2c(c1)CCC/C2=N\OC(=O)c1ccccc1F		12 µM (active)

From PubChem BioAssay AID588342 (National Center for Advancing Translational Sciences (NCATS), 2011)
